Measured values published in the supplement of paper PMC10849652.
The full data set covers some 7,900 targets. This sample favours those with a hit. About 0.6% of all pairs of compound and target were hits. A number with no mark means an inactive call.

Compound: C1=CC(=C(C=C1Cl)C2=NC3=NC=CN=C3C(=N2)NC4=CC=NC=C4)F
Experiment: log2 fold change, soluble protein after heating vs DMSO (PISA); higher = thermal stabilisation; K562 cells, 10 uM, 30 min; active = over 0.2 and 3.5 SD of the protein, either way, in both replicates (recomputed)
Outline: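 Values are thermal stability changes relative to control samples and are taken from duplicates. They are stated as log2 fold changes. Before quantification by TMTpro 16plex LC-MS/MS with equalised channel sums, K562 cells at 2×10^6 cells/mL were treated with 10 μM compound for 30 min, heated in aliquots for 3 min across 48°C-58°C, pooled, extracted in PBS with 0.5% NP-40 at 4°C, and centrifuged at 21,000xg for 90 min to give the soluble supernatant.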

Sequence of UniProt Q5JWF2 (Q5JWF2 whole entry, looked up): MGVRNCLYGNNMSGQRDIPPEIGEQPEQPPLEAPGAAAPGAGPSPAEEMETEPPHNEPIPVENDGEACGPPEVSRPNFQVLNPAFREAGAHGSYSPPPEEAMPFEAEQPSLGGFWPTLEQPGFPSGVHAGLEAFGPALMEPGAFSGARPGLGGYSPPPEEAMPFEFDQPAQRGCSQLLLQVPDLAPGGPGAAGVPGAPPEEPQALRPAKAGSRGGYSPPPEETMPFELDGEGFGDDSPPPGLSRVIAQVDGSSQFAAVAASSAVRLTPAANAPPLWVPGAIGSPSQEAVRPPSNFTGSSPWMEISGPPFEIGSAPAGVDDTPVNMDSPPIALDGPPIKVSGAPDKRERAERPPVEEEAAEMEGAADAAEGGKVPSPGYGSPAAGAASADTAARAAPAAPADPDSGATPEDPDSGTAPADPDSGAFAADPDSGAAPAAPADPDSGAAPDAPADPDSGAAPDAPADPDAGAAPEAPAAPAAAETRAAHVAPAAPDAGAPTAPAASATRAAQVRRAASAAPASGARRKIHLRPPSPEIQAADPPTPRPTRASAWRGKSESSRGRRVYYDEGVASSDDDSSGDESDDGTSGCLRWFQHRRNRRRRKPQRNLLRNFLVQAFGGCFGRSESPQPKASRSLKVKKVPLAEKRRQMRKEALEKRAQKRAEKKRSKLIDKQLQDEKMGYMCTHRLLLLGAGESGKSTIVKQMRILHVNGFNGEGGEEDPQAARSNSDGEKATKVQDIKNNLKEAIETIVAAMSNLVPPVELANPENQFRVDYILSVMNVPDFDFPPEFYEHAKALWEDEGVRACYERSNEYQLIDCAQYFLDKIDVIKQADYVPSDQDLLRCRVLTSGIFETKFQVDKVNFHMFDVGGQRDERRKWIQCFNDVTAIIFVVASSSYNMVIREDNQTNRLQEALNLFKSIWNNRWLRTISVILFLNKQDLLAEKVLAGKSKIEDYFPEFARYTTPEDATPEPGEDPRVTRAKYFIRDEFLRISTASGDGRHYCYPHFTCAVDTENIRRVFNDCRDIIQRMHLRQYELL
Sequence of UniProt P09211 (P09211 whole entry, looked up): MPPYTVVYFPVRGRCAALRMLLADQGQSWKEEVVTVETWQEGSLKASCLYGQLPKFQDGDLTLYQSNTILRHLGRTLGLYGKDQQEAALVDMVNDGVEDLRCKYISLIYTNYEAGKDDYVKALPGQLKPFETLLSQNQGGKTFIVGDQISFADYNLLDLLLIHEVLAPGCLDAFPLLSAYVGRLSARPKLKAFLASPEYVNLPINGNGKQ
Sequence of UniProt Q86VQ1 (Q86VQ1 whole entry, looked up): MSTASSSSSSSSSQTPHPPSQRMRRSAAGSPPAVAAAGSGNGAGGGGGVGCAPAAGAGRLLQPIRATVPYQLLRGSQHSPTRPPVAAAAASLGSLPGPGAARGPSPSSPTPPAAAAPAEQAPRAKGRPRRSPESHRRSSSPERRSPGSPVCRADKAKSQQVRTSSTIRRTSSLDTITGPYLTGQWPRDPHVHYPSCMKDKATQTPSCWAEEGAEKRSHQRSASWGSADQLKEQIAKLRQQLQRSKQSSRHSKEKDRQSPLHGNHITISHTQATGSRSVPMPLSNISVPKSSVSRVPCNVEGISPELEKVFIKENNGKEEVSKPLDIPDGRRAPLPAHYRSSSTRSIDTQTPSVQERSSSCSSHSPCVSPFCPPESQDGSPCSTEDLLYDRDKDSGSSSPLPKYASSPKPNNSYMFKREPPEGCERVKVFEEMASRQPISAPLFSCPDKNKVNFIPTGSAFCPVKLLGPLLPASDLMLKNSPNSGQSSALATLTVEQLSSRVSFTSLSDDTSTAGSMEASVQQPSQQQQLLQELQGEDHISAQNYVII
Sequence of UniProt P22830 (P22830 whole entry, looked up): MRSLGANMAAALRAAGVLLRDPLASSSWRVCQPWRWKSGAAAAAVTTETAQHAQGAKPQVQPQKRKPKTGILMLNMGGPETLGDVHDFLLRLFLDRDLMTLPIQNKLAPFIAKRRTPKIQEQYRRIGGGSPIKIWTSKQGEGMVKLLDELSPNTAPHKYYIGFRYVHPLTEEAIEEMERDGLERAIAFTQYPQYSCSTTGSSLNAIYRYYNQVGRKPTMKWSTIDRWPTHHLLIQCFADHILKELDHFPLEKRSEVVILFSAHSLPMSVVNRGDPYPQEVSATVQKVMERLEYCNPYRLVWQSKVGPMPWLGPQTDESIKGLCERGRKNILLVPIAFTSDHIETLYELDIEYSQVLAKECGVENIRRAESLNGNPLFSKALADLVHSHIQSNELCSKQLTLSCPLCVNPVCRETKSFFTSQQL
Sequence of UniProt P30711 (P30711 whole entry, looked up): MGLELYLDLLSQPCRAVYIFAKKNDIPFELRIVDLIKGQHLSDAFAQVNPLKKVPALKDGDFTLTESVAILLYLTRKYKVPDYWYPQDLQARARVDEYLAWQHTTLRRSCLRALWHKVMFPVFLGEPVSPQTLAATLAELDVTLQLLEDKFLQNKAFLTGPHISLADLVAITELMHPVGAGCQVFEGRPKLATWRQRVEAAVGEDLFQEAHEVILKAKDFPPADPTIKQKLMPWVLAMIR
Sequence of UniProt Q9H4A6 (Q9H4A6 whole entry, looked up): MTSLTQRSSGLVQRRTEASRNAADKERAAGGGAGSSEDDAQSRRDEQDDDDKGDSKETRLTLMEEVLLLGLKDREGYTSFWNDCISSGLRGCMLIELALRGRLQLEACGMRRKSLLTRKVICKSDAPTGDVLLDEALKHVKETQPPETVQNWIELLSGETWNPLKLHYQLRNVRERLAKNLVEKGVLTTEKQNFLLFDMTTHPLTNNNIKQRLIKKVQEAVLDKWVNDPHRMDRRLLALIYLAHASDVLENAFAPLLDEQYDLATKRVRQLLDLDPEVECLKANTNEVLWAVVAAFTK
Sequence of UniProt P06280 (P06280 whole entry, looked up): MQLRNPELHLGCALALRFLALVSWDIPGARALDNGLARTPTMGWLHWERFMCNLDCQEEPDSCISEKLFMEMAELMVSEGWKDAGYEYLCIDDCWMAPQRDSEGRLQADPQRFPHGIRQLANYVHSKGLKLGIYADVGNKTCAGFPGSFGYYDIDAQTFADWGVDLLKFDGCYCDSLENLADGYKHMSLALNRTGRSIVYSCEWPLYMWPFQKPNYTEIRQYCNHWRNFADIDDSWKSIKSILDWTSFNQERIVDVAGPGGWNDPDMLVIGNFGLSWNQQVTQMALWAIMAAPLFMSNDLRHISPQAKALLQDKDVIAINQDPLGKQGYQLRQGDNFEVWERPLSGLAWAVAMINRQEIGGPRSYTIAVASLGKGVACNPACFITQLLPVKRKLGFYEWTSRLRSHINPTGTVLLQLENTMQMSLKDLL
Sequence of UniProt Q8WUI4 (Q8WUI4 whole entry, looked up): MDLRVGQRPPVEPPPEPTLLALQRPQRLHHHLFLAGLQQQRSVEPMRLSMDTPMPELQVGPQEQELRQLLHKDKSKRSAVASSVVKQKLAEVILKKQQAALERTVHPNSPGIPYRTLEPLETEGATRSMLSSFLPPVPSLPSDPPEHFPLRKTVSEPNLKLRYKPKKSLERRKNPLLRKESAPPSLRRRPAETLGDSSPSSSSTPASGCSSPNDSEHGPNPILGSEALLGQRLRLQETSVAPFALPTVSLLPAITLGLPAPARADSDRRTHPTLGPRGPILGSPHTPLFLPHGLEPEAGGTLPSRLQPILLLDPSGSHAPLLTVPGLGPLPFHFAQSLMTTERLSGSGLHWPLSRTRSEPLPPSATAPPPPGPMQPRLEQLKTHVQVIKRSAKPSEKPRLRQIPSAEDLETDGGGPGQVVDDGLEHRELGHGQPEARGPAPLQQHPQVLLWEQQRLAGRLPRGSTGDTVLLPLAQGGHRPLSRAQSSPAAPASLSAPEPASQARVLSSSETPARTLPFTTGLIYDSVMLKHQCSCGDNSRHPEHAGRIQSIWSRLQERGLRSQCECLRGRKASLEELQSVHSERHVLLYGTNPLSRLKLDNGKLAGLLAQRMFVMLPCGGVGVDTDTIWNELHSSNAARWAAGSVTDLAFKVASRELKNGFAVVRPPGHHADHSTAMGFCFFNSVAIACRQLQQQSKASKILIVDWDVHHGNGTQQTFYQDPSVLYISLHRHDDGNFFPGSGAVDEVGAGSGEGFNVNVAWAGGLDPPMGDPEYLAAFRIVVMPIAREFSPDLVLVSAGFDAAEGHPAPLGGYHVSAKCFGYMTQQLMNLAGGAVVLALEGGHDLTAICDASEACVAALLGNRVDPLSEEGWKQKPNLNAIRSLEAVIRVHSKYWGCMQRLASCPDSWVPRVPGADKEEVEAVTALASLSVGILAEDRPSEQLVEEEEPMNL
Sequence of UniProt P05114 (P05114 whole entry, looked up): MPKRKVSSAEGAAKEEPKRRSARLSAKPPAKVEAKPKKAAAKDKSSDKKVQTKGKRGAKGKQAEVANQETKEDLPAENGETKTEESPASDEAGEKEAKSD
Sequence of UniProt P06865 (P06865 whole entry, looked up): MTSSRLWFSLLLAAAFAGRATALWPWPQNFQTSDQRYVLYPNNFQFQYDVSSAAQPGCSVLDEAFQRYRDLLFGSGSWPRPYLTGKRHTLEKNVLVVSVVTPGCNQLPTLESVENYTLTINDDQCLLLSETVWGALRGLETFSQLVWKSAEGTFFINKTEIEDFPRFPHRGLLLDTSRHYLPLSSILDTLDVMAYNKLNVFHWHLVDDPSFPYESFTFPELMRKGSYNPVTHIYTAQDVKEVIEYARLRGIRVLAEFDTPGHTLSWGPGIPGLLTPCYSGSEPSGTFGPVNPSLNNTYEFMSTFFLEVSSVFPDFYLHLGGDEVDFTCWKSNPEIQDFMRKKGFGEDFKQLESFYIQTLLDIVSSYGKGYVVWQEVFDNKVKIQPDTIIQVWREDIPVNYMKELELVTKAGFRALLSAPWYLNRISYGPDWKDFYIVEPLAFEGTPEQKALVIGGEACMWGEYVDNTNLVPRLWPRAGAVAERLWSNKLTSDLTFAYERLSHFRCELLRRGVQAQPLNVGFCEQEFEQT
Sequence of UniProt Q9H0R8 (Q9H0R8 whole entry, looked up): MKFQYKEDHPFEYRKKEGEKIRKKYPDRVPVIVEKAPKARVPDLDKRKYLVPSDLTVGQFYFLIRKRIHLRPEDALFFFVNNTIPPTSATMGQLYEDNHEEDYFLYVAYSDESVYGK

Target	log2 fold change
GSK3B isoform 2 (UniProt P49841)	0.007
GDI1 (UniProt P31150)	0.03
HMGCR isoform 3 (UniProt P04035)	-0.001
FBL (UniProt P22087)	-0.566 (active)
HMG20A (UniProt Q9NP66)	-0.09
HDAC2 (UniProt Q92769)	-0.02
GCLM (UniProt P48507)	0.014
H1FX (UniProt Q92522)	-0.379
HMGN1 (UniProt P05114)	-0.011
GDPD1 (UniProt Q8N9F7)	-0.061
IFT74 (UniProt Q96LB3)	0.125
GLCCI1 (UniProt Q86VQ1)	-0.058
GSTP1 (UniProt P09211)	0.013
HNRNPF (UniProt P52597)	-0.036
HSPA8 (UniProt E9PK54)	-0.346
GNPAT (UniProt O15228)	0.075
GTF2E1 (UniProt P29083)	0.046
H2AFX (UniProt P16104)	-0.54

Target	log2 fold change
FOXK1 (UniProt P85037)	0.054
GABARAPL1 isoform 2 (UniProt Q9H0R8)	-0.023
HOOK3 (UniProt Q86VS8)	0.009
FECH isoform 2 (UniProt P22830)	0.349
HPCAL1 (UniProt P37235)	0.029
GOLPH3 (UniProt Q9H4A6)	0.104
HIST2H2BF isoform 2 (UniProt Q5QNW6)	-0.433
HDAC7 isoform 5 (UniProt Q8WUI4)	-0.08
HEXA (UniProt P06865)	0.013
HDAC6 (UniProt Q9UBN7)	-0.007
IFRD2 isoform 2 (UniProt Q12894)	0.003
GSTT1 (UniProt P30711)	0.275
H2AZ1 (UniProt P0C0S5)	-0.554
HSD17B12 (UniProt Q53GQ0)	0.02
GNAS (UniProt Q5JWF2)	-0.032
GLA (UniProt P06280)	-0.018
GLUL (UniProt P15104)	0.027
